The values that follow come from PubChem BioAssay (Tox21).

“And” between values parts separate entries of the source, which are not always exact repeats. Identical values can stand only once. More than one record can exist for a structure, and the calls need not agree. The source made the active and inactive calls. Unless noted, calls follow the shape of the dose curve; as a rule, active = well fitted curve in the direction sought with a large enough effect in the repeat runs; inconclusive = weak or mixed curves; inactive = no such curve, though single readings can be large; an effect the other way counts as inactive or inconclusive.

The nature of assay [1]: qHTS assay to identify small molecule antagonists of the thyroid receptor (TR) signaling pathway - cell viability counter screen (AID 743064). Also: nearly all actives have a fitted effect of over 50% in size. Also: potency is read from the fitted curve at half-maximal effect. An outline of the steps: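 Rat GH3 pituitary tumor cells stably expressing two TR response elements driving luciferase were plated, rested 4 h, then dosed with library compounds and T3 (1 nM final). After 23.5 h at 37 °C, CellTiter-Fluor was added for 30 min and fluorescence recorded.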

Assay [2] relates to thyroid hormone receptor (rat, GH3 cells). Description: qHTS assay to identify small molecule agonists of the thyroid receptor (TR) signaling pathway (AID 743066; calls by dose curve).
Assay [3] has as its target Estrogen receptor (Homo sapiens) (UniProt P03372). As to the kind of experiment: qHTS assay to identify small molecule antagonists of the estrogen receptor alpha (ER-alpha) signaling pathway (AID 743069; active = well fitted curve in the direction sought with a large enough effect in the signal ratio in the repeat runs, not every such curve was filed as active; inconclusive = weak or mixed curves, or effect the other way; inactive = no such curve, though single readings can be large or run the other way; the % refers to the signal ratio). An outline of the steps: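 Screening used a UAS-driven beta-lactamase reporter integrated into HEK293 cells expressing ER-alpha, stimulated with 17beta-estradiol alongside test compounds over 18 hr at 37C; signal came from LiveBLAzer B/G FRET fluorescence.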
For orientation: qHTS replaces the single test concentration by a dilution series.

Assay [4] in a line: qHTS assay to identify small molecule antagonists of the estrogen receptor alpha (ER-alpha) signaling pathway - cell viability counter screen (AID 743074; calls by dose curve; also: nearly all actives have a fitted effect of over 45% in size; also: potency is read from the fitted curve at half-maximal effect).
In assay [5] the target is Estrogen receptor (Homo sapiens) (UniProt P03372). Description: qHTS assay to identify small molecule agonists of the estrogen receptor alpha (ER-alpha) signaling pathway (AID 743075; calls by dose curve; also: potency is read from the fitted curve at half-maximal effect).
Assay [6] shares this target. As to the kind of experiment: qHTS assay to identify small molecule agonists of the estrogen receptor alpha (ER-alpha) signaling pathway using the BG1 cell line (AID 743079). Also: nearly all actives have a fitted effect of over 20% in size. Also: potency is read from the fitted curve at half-maximal effect.
The nature of assay [7]: qHTS assay to identify small molecule antagonists of the estrogen receptor alpha (ER-alpha) signaling pathway using the BG1 cell line (AID 743080; calls by dose curve;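 also: BG1 cells stimulated with 17beta-estradiol alongside compound; series mostly up to about 70 µM; nearly all actives have a fitted effect of over 25% in size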). An outline of the steps: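 After 5 days in phenol-red-free 10% charcoal-stripped FBS medium, BG1-Luc-4E2 cells were seeded, left 24 h at 37 C, co-treated with compounds and 17beta-estradiol for 21.5 h, then assayed for viability and luciferase.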

The nature of assay [8]: qHTS assay to identify small molecule antagonists of the estrogen receptor alpha (ER-alpha) signaling pathway using the BG1 cell line - cell viability counter screen (AID 743081).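 Also: compound given together with 17beta-estradiol as the ER stimulus; nearly all actives have a fitted effect of over 45% in size.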 Also: potency is read from the fitted curve at half-maximal effect.
The target in another assay is Aromatase (Homo sapiens) (UniProt P11511). Description: qHTS assay to identify aromatase inhibitors (AID 743083). Also: nearly all actives have a fitted effect of over 55% in size. Also: potency is read from the fitted curve at half-maximal effect.
A short description of assay [9]: qHTS assay to identify small molecule antagonists of the thyroid receptor (TR) signaling pathway (AID 743065). Also: nearly all actives have a fitted effect of over 55% in size. Also: potency is read from the fitted curve at half-maximal effect. In a few lines:
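GH3.TRE-Luc rat pituitary cells carrying two TR response elements driving luciferase were plated for 4 h, given compound plus 1 nM T3 (final), and incubated 23.5 h at 37 C. ONE-Glo luminescence measured reporter inhibition; CellTiter-Fluor fluorescence tracked cytotoxicity.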
% is scaled to controls: 0 for no effect and ±100 for the full control effect.

Aromatase (Homo sapiens), sequence (P11511 whole entry, looked up): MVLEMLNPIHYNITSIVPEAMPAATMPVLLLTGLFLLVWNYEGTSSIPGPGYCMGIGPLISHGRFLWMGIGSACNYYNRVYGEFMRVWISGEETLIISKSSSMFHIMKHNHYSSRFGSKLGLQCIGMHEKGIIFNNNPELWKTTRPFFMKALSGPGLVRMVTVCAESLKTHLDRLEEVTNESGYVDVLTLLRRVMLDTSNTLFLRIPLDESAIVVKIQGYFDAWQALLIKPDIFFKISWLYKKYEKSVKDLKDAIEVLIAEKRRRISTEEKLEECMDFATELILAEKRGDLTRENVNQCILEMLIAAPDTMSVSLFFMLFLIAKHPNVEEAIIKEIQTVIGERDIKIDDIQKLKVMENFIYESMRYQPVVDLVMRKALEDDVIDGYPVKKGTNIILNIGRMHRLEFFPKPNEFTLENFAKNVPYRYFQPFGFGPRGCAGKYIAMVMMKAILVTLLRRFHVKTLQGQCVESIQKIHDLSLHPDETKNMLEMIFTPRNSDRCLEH
Estrogen receptor (Homo sapiens), sequence (P03372 whole entry, looked up): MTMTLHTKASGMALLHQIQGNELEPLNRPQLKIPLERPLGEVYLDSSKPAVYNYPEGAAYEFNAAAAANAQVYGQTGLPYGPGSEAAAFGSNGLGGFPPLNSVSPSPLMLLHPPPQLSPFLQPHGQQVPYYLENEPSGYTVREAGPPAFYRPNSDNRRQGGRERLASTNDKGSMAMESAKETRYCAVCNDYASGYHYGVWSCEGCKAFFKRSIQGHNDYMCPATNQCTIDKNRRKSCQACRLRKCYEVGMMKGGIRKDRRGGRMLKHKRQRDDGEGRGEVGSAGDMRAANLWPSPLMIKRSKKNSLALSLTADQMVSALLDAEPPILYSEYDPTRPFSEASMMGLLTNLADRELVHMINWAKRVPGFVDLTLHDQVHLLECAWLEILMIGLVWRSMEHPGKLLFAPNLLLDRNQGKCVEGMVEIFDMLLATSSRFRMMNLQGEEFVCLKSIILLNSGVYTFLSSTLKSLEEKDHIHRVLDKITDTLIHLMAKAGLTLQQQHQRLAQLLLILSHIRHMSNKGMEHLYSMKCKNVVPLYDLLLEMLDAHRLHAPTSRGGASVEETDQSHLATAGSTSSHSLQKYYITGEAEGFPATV

On to `CC(=O)[C@H]1CC[C@H]2[C@@H]3CC=C4C[C@@H](O)CC[C@]4(C)[C@H]3CC[C@]12C`, for which the Potency result in assay [1], in assay [2], in [3], in assay [4], in [7] and in assay [8] was “inactive” in each case. The Potency result with Aromatase (Homo sapiens) was “inactive”. In addition, the Potency in assay [5] is 952 nM [inconclusive] (active) and 3.46 µM [inconclusive] (active); in [6], 596 nM (active) and 5.44 µM (active).

`OCCNCCO`: the Potency result in assay [1], in [3], in assay [5], in assay [6], in assay [7] and in assay [8] was “inactive” throughout. Moreover, the Potency result with Aromatase (Homo sapiens) was “inactive”. The Potency in assay [4] was 17.4 µM (active) and inactive.

`COc1ccc(C(=O)c2ccccc2O)c(O)c1`: the Potency result (in assay [1]; in [9]; in [2]; in assay [4]; in assay [8]; with Aromatase (Homo sapiens)) was “inactive” in each case.

In the case of `C[N+](C)(C)CCO`, the Potency result (in assay [1]; in assay [2]; in assay [4]; in [7]; in assay [8]; with Aromatase (Homo sapiens)) was “inactive” in each case.

On to `CC(=O)O[C@]1(C(C)=O)CC[C@H]2[C@@H]3C=C(Cl)C4=CC(=O)CC[C@]4(C)[C@H]3CC[C@@]21C`, for which the Potency entry (in assay [1]; in assay [2]; in assay [4]; in assay [5]; in assay [8]; with Aromatase (Homo sapiens)) was “inactive” in each case. Besides, the Potency in [9] is 26.6 µM (active) and 54.4 µM (active).

In the case of `C[C@]12C=CC(=O)C=C1CC[C@H]1[C@@H]3C[C@@H](O)[C@](O)(C(=O)CO)[C@@]3(C)C[C@H](O)[C@@]12F`, the Potency entry in assay [1], in assay [9], in assay [2], in assay [4], in assay [5] and in assay [8] was “inactive” in each case. For the same compound, in the assay with Aromatase (Homo sapiens), the Potency result is “inactive”. Further, the Potency in assay [6] was 4.73 µM (active) and 48.6 µM (active).

Turning to `CC1(C)NC(=O)N(c2ccc([N+](=O)[O-])c(C(F)(F)F)c2)C1=O`, the Potency entry in assay [1], in assay [2], in assay [4] and in assay [8] was “inactive” in each case. The Potency in assay [9] was 23.7 µM (active) and 24.3 µM (active); with Aromatase (Homo sapiens), “inactive and 27.3 µM (active)”.

`Cc1ccc(S(=O)(=O)O)cc1C`: the Potency entry in [9], in assay [2], in assay [3], in assay [4], in assay [5] and in [6] was “inactive” each time. The Potency result (in [7]; in assay [8]; with Aromatase (Homo sapiens)) was “inactive” in each case.

On to `CCO[Si](CCCNC(N)=O)(OCC)OCC`, for which the Potency entry in assay [9], in assay [2], in [3], in assay [4], in assay [5] and in assay [6] was “inactive” in each case. Also, the Potency result (in assay [7]; in assay [8]; in the assay with Aromatase (Homo sapiens)) was “inactive” in each case.

As for `CCCOCCO`, the Potency entry (in assay [1]; in assay [9]; in assay [2]; in assay [4]; in assay [8]; in the assay with Aromatase (Homo sapiens)) was “inactive” throughout.

With `Cc1ccc(S(=O)(=O)NCl)cc1`, the Potency entry in assay [1], in [2], in assay [3], in assay [4], in [5] and in assay [6] was “inactive” throughout. Moreover, the Potency result (in assay [7]; in assay [8]; with Aromatase (Homo sapiens)) was “inactive” each time.

For `CC(C)[N+](C)(CCOC(=O)C1c2ccccc2Oc2ccccc21)C(C)C`, the Potency entry in [9], in assay [2], in [3], in assay [4], in [5] and in assay [6] was “inactive” each time. Also, the Potency entry (in assay [7]; in assay [8]; with Aromatase (Homo sapiens)) was “inactive” in each case.

Consider `CCCCCC=O`, for which the Potency entry in [9], in assay [2], in [3], in [4], in assay [5] and in assay [6] was “inactive” throughout. The Potency result in assay [7] and in [8] was “inactive” throughout.

Take `Cc1ccc2c(c1)C(=O)OC2=O`: the Potency result (in assay [1]; in assay [9]; in assay [2]; in assay [4]; in [8]; in the assay with Aromatase (Homo sapiens)) was “inactive” in each case.

Turning to `CN(C)C`, the Potency entry in assay [9], in assay [2], in [3], in [4], in assay [5] and in [6] was “inactive” each time. For the same compound, the Potency result (in assay [7]; in assay [8]; with Aromatase (Homo sapiens)) was “inactive” in each case.

For `O=C1OC2(c3ccccc31)c1cc(I)c(O)c(I)c1Oc1c2cc(I)c(O)c1I`, the Potency in assay [1] is 19.4 µM (active) [middle of 4 runs]; in [9] it was 34.4 µM (active) [middle of 4 runs]; in assay [8], 10.9 µM (active) [middle of 4 runs]. Moreover, the Potency result (in assay [2]; in assay [4]; with Aromatase (Homo sapiens)) was “inactive” in each case.

Turning to `C=CN1CCCC1=O`, the Potency entry in [1], in assay [3], in [4], in [5], in assay [6] and in [7] was “inactive” in each case. Further, the Potency result (in assay [8]; with Aromatase (Homo sapiens)) was “inactive” throughout.

For the compound `CC/C(=C(/CC)c1ccc(O)cc1)c1ccc(O)cc1`, in [1], the Potency was 54 µM (active) and 54.5 µM (active). Moreover, the Potency result in [4] and in assay [8] was “inactive” in each case.

Regarding `CN1CCOCC1`, the Potency result (in assay [1]; in assay [9]; in assay [2]; in assay [4]; in assay [8]; in the assay with Aromatase (Homo sapiens)) was “inactive” in each case.

In the case of `Oc1c(Cl)ccc(Cl)c1Cl`, the Potency result in [1], in [9], in [2], in assay [4], in assay [5] and in assay [6] was “inactive” throughout. The Potency entry (in assay [7]; in assay [8]; in the assay with Aromatase (Homo sapiens)) was “inactive” each time.

As for `CCCN1C=CN(C)C1`, the Potency result in assay [1], in assay [3], in [4], in assay [5], in assay [6] and in assay [7] was “inactive” each time. Further, the Potency result (in assay [8]; with Aromatase (Homo sapiens)) was “inactive” in each case.

Consider `Cc1ccc(C)c(O)c1`, for which the Potency result (in assay [1]; in assay [9]; in [2]; in assay [4]; in [8]; in the assay with Aromatase (Homo sapiens)) was “inactive” throughout.
